For 17 compounds, growth inhibition results are on record in PubChem BioAssay (NCI).

The structures appear in SMILES notation. Values joined by “and” are separate entries in the source; they are usually repeats but may differ in a detail not shown here. Identical values can stand only once. Compounds without any hit were thinned out: in the full panel of roughly 79,000, 15% have a hit. Unmarked numbers belong to inactive results. Active and inactive are the calls of the source. Rule as the data show it: active = growth inhibition above about 70%; inactive = the rest.

This test can be described thus: NCI Yeast Anticancer Drug Screen. Data for the cln2 rad14 strain (AID 165).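 Also: 0% = growth equal to vehicle treated cultures.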 Particulars: S. cerevisiae cln2 rad14 strain, active compounds read high. How it is done: Growth inhibition of yeast strains with defined genetic alterations is measured as a screen for potential anti-cancer activity. Selected strains with alterations in DNA damage repair or cell cycle control were exposed to compounds and growth inhibition was measured relative to vehicle treated controls. The strain used in this assay is cln2 rad14

Where [1] appears, read: at 5.0 µM (retest, dose inferred, filed as 0.5).
The mark [2] stands for this setting: at 50.0 µM (retest, dose inferred, filed as 5.0).

Turning to `O=Cc1ccc(O)c(O)c1O`, the growth inhibition runs as follows: under setting [1], 0%; under setting [2], 36%.
As for `CCCCN(CCCC)CCCCCCCCCCO`, the growth inhibition was 2% under setting [1], 0% under setting [2] and 4.2% (at 50.0 µM).
Turning to `CC(C)NC(=O)C(C)O` (stereo not given), the growth inhibition runs as follows: under setting [1], 2%; under setting [2], 3%.
For `CCCCCCCCCCCCCCCC[N+](C)(C)C`, in that order: 82% (active) and 97% (active).
For `COC(=O)[C@]1(C)CCC[C@]2(C)c3ccc(C(C)C)cc3C(=O)[C@@H](Br)[C@@H]12`, the growth inhibition is -12% under setting [1], 44% under setting [2] and 22.1% (at 50.0 µM).
Consider `CC1=C(C2=C(C)C(=O)C(=O)c3cc(C)ccc32)c2ccc(C)cc2C(=O)C1=O`, for which the growth inhibition under setting [1] is 71% (active), the growth inhibition under setting [2] was 98% (active) and the growth inhibition (at 50.0 µM) is 89.8% (active).
Take `CN(C)c1ccc2cc3c(cc2c1)Oc1ccccc1N3.[Cl][Zn][Cl]`: the growth inhibition is 29% under setting [1], 94% (active) under setting [2] and 83.9% (active) (at 50.0 µM).
Consider `CCOC(=O)c1[nH]c(C#N)c(C(=O)OCC)c1C`, for which the growth inhibition was 1% under setting [1], 45% under setting [2] and 12.6% (at 50.0 µM).
In the case of `COC1=CC(=O)c2c(O)c3c(c(O)c2C1=O)CC(C)(O)OC3` (stereo not given), the growth inhibition is 21% under setting [1], 45% under setting [2] and 47.9% (at 50.0 µM).
For `CCCCCCCCCCCCCCCCCC[S+](C)CC` (stereo not given), the growth inhibition runs as follows: under setting [1], 98% (active); under setting [2], 98% (active); (at 50.0 µM) 91.6% (active).
Take `Oc1ccc(Nc2ccc3ccccc3c2)cc1`: the growth inhibition is, setting by setting: under setting [1], -5%; under setting [2], 98% (active); (at 50.0 µM) 97.5% (active).
As for `COc1cc(OC)c(/C=C/c2c3ccccc3cc[n+]2C)c(OC)c1`, the growth inhibition under setting [1] is 46%, the growth inhibition under setting [2] is 64% and the growth inhibition (at 50.0 µM) was 9.85%.
The like results for `O=C(CCl)N(c1ccccc1)c1ccccc1` were, in that order, 1%, 39% and 68.5%.
Turning to `COc1cc(NCCCNc2c3ccc(Cl)cc3nc3ccc(OC)cc23)c2ncccc2c1`, where the note is “at 50.0 µM”, the growth inhibition was -0.35% and 54.1%.
In the case of `Oc1ccccc1CNCc1ccccc1O`, the growth inhibition (at 50.0 µM) was 23.8% and -28.1%.
The same measure, in the same setting: the value for `COC1C(C)OCOC2COCOC21` (stereo not given) was 0.5% and -19.8%; that for `CC(O)c1nc2c([nH]1)c(=O)n(C)c(=O)n2C` (stereo not given) was -30.3% and -16.9%.
